PubChem BioAssay (Tox21)
Records with an inconclusive call do not appear. Values without a mark were called inactive. Calls of active or inactive are those of the source. The call rests on the fitted dose curve.

Test: p53 small molecule agonists, cell-based qHTS assay with human liver microsomes (AID 1963577);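 on activation: p53 response element beta-lactamase reporter cells with liver microsomes plus NADPH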
Details: HCT-116 p53RE-bla with human liver microsomes, ratio, 16 h; series mostly up to 66 µM; activation: at the top concentration
Text: National Center for Advancing Translational Sciences [NCATS]
Division of Preclinical Innovation [DPI]
U.S. Environmental Protection Agency [EPA]
National Institutes of Environmental Health Sciences [NIEHS]
National Toxicology Program [NTP]
U.S. Food and Drug Administration [FDA]
p53, a tumor suppressor protein, is activated following cellular insult, including DNA damage and other cellular stresses. The activation of p53 regulates cell fate by inducing DNA repair, cell cycle arrest, apoptosis, or cellular senescence. The activation of p53, therefore, is a good indicator of DNA damage and other cellular stresses. […] The activation of the reporter gene under culture conditions can be detected by fluorescence intensity.
Tox21 Assay Protocol Summary:
The p53RE-bla cells were dispensed at 4,000cells/3ul/well in 1536-well black-clear bottom plates. After the assay plates were incubated at 37 C, 5% CO2 incubator for 5 hours, 23 nL of compounds dissolved in DMSO, positive controls or DMSO only was transferred to the assay plate. Following compound addition, 3 uL of human liver microsomes (XenoTech, Kansas City, KS) at final concentration of 0.5 mg/mL and 1uL of Beta-Nicotinamide adenine dinucleotide 2-phosphate (NADPH) at final concentration of 0.5 mg/mL were transferred to the assay plate. The plates were incubated at 37 C for 16 hours. 1 uL of LiveBLAzer detection mixture was added to each well and the plates were incubated at room temperature in the dark for 2 h.
On the % scale 0 is the no-effect control and ±100 the full control effect; potency means the concentration at half of the fitted maximal effect.

Structure (SMILES)	activation	Potency
Cc1ccccn1	-3.94%	
Oc1ccc(CCNCCCCCCNCCc2ccccc2)cc1O	0.113% [at 30.3 µM]	
O=c1cc(-c2ccccc2)oc2cc(O)cc(O)c12	-11.7%	
Nc1ccn(C2CO[C@H](CO)O2)c(=O)n1 (stereo not given in full)	0.718% [at 30.3 µM]	
CN(C)c1ccc(N=Nc2ccccc2C(=O)O)cc1	-7.42%	
CCCCOCCOC(=O)COc1nc(Cl)c(Cl)cc1Cl	-0.747%	
Nc1ccc([N+](=O)[O-])c(N)c1	4.39%	
O=C1CCCC(=O)O1	-3.41%	
CCCCCCCC/C=C\CCCCCCCC(=O)N(CCO)CCO	-0.979%	
C[C@@H](NCCCc1cccc(C(F)(F)F)c1)c1cccc2ccccc12	-0.226% [at 30.3 µM]	
OC(CCN1CCCCC1)(c1ccccc1)C1CC2C=CC1C2 (stereo not given)	-0.147% [at 30.3 µM]	
CN(C/C=C/c1ccccc1)Cc1cccc2ccccc12	7.11% [at 30.3 µM]	
COc1cc2ncnc(Nc3cccc(Cl)c3)c2cc1OC	-11.3% [at 13.5 µM]	
Clc1ccc(Cn2c(CN3CCCC3)nc3ccccc32)cc1	-8.63% [at 30.3 µM]	
CCOc1ccc(O)cc1	2.94%	
O=C1OC(=O)c2cc(-c3ccc4c(c3)C(=O)OC4=O)ccc21	-16.5%	
Sc1nc2ccccc2s1	0.683%	
S=P(N1CC1)(N1CC1)N1CC1		34.1 µM (active)
CCCCCCCCCCCC(=O)[O][Sn]([CH2]CCC)([CH2]CCC)[O]C(=O)CCCCCCCCCCC	-3.47% [at 30.3 µM]	
CC1(CO)CN(c2ccccc2)NC1=O (stereo not given)	0.529%	

Structure (SMILES)	activation	Potency
O=C(O)COc1nn(Cc2ccccc2)c2ccccc12	5.37% [at 30.3 µM]	
C1CCOC1	1.69%	
CCCN(CCc1cccs1)[C@H]1CCc2c(O)cccc2C1	-1.4% [at 30.3 µM]	
CNCC(O)c1ccc(O)c(O)c1 (stereo not given)	-8.89% [at 30.3 µM]	
CN1CCN(CCCN2c3ccccc3Sc3ccc(S(=O)(=O)N(C)C)cc32)CC1	-7.22% [at 30.3 µM]	
O=S(=O)(c1ccc(OCc2ccccc2)cc1)c1ccccc1O	-12.5%	
Cc1onc(-c2c(Cl)cccc2Cl)c1C(=O)N[C@@H]1C(=O)N2[C@@H]1SC(C)(C)[C@@H]2C(=O)O	-10.4% [at 30.3 µM]	
CC(=O)S[C@@H]1CC2=CC(=O)CC[C@]2(C)[C@H]2CC[C@@]3(C)[C@@H](CC[C@@]34CCC(=O)O4)[C@H]12	-2.25%	
CCCCCCCCC(CCCCCC)C(=O)O (stereo not given)	-0.615%	
Cc1ccc(O)c2ncccc12	-14.1% [at 30.3 µM]	
COc1cc2nc(N3CCN(C(=O)C4COc5ccccc5O4)CC3)nc(N)c2cc1OC (stereo not given)	-11.4% [at 30.3 µM]	
O=C(c1ccccc1)c1ccc(O)cc1O		inactive
CC(C)(c1ccccc1)c1ccccc1	0.704%	
CC(=O)OC(OC(C)=O)c1ccc([N+](=O)[O-])o1	-6.15%	
COc1ccc(C2CNC(=O)C2)cc1OC1CCCC1 (stereo not given)	-4.1% [at 30.3 µM]	
CCCC/C=C/C=C\C=O	-3.06%	
CC(COc1ccc(C(C)(C)C)cc1)OS(=O)OCCCl (stereo not given)	-2.8%	
CCCCCCCC/C=C\CCCCCCCC(=O)OCCOC(=O)CCCCCCC/C=C\CCCCCCCC	-3.74%	
CCCCCOc1ccccc1/C(=C\SC)n1ccnc1	-3.81% [at 30.3 µM]	
O=S(=O)(O)c1cc(I)c(O)c2ncccc12	19.4% [at 30.3 µM]	
